Among the data in PubChem BioAssay (Tox21) are outcome and Potency values, retold here.

Calls of active or inactive are those of the source. Unless noted, the call rests on the fitted dose curve; in most records, active means well fitted curve in the direction sought with a large enough effect in the repeat runs; inconclusive means weak or mixed curves; inactive means no such curve, though single readings can be large; an effect the other way counts as inactive or inconclusive.

A short description of experiment [1]: qHTS assay to test for compound auto fluorescence at 590 nm (red) in HepG2 cells (AID 720674). Summed up: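 Rose Bengal sodium served as the red fluorophore standard. HepG2 monolayers (overnight attachment, MEM with 10% FBS) were exposed to test compounds for 1 hr at 37 C and read at Ex 540/Em 590 nm.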
Background: qHTS replaces the single test concentration by a dilution series.

A short description of experiment [2]: qHTS assay to test for compound auto fluorescence at 460 nm (blue) in HEK293 cells (AID 720678). Summed up:
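Blue read-out at excitation 405 nm and emission 460 nm follows overnight compound exposure of HEK293 cells at 37C in 5% CO2. Activity is given as auto fluorescence equivalency to triamterene.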

The nature of experiment [3]: qHTS assay to test for compound auto fluorescence at 590 nm (red) in HEK293 cells (AID 720679). Summed up:
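Red channel, Ex/Em 540/590nm; signal expressed as equivalency to Rose Bengal sodium. HEK293, 2,000 cells/well, 10% dialyzed FBS; 23 nL compound pinned after 4-5 hr attachment; overnight 37C/5% CO2 before reading.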

The target of experiment [4] is Glucocorticoid receptor (Homo sapiens) (UniProt P04150). Put plainly: qHTS assay to identify small molecule agonists of the glucocorticoid receptor (GR) signaling pathway (AID 720691; active means well fitted activation curve with a large enough effect in the signal ratio in the repeat runs, not every such curve was filed as active; inconclusive means weak or mixed curves, or effect the other way; inactive means no such curve, though single readings can be large or run the other way; the % refers to the signal ratio). Summed up:
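A HeLa cervical cancer line expressing GR and a glucocorticoid response element-driven beta-lactamase gene is treated with compounds for 18 h; LiveBLAzer B/G FRET substrate is then applied and fluorescence read.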

The target is the same in experiment [5]. Put plainly: qHTS assay to identify small molecule antagonists of the glucocorticoid receptor (GR) signaling pathway (AID 720692; active means well fitted inhibition curve with a large enough effect in the signal ratio in the repeat runs, not every such curve was filed as active; inconclusive means weak or mixed curves, or effect the other way; inactive means no such curve, though single readings can be large or run the other way; the % refers to the signal ratio). Summed up: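 GRE-bla HeLa line, dex-stimulated (5 nM final). Compound exposure 18 h, 37 C. Beta-lactamase FRET read after 2 h RT substrate.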
Experiment [6] can be described thus: qHTS assay to identify small molecule antagonists of the glucocorticoid receptor (GR) signaling pathway - cell viability counter screen (AID 720693). Further: nearly all actives have a fitted effect of over 55% in size. Further: potency means the concentration at half of the fitted maximal effect.
The nature of experiment [7]: qHTS assay for identifying genotoxic compounds that show differential cytotoxicity against isogenic chicken DT40 cell lines with known DNA damage response pathways - wild type cell line (AID 743012). Further: nearly all actives have a fitted effect of over 60% in size. Further: potency means the concentration at half of the fitted maximal effect. Summed up: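 300 wt DT40 cells/well; cpd (DMSO) pintool-transferred after ~0.5 h at 37 C/5% CO2; 40 h incubation; CellTiter-Glo added, 30 min RT; luminescence read.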
Experiment [8] is described as follows: qHTS assay for identifying genotoxic compounds that show differential cytotoxicity against isogenic chicken DT40 cell lines with known DNA damage response pathways - Rev3 mutant cell line (AID 743014). Further: nearly all actives have a fitted effect of over 55% in size. Further: potency means the concentration at half of the fitted maximal effect.
Experiment [9] is described as follows: qHTS assay for identifying genotoxic compounds that show differential cytotoxicity against isogenic chicken DT40 cell lines with known DNA damage response pathways - Rad54/Ku70 mutant cell line (AID 743015). Further: nearly all actives have a fitted effect of over 60% in size. Further: potency means the concentration at half of the fitted maximal effect.
The nature of experiment [10]: qHTS assay to identify small molecule antagonists of the androgen receptor (AR) signaling pathway - cell viability counter screen (AID 743033; further: nearly all actives have a fitted effect of over 45% in size; further: potency means the concentration at half of the fitted maximal effect).
The nature of experiment [11]: qHTS assay to identify small molecule antagonists of the thyroid receptor (TR) signaling pathway - cell viability counter screen (AID 743064). Further: nearly all actives have a fitted effect of over 50% in size. Further: potency means the concentration at half of the fitted maximal effect. Summed up:
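Rat GH3 pituitary tumor cells stably expressing two TR response elements driving luciferase were plated, rested 4 h, then dosed with library compounds and T3 (1 nM final). After 23.5 h at 37 °C, CellTiter-Fluor was added for 30 min and fluorescence recorded.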

Experiment [12] can be described thus: qHTS assay to identify small molecule antagonists of the thyroid receptor (TR) signaling pathway (AID 743065). Further: nearly all actives have a fitted effect of over 55% in size. Further: potency means the concentration at half of the fitted maximal effect. Summed up:
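GH3.TRE-Luc rat pituitary cells carrying two TR response elements driving luciferase were plated for 4 h, given compound plus 1 nM T3 (final), and incubated 23.5 h at 37 C. ONE-Glo luminescence measured reporter inhibition; CellTiter-Fluor fluorescence tracked cytotoxicity.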

Experiment [13] deals with Estrogen receptor (Homo sapiens) (UniProt P03372). Put plainly: qHTS assay to identify small molecule agonists of the estrogen receptor alpha (ER-alpha) signaling pathway (AID 743075; calls by dose curve;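 further: HEK293 GripTite cells with ER-alpha and UAS-driven beta-lactamase reporter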; further: potency means the concentration at half of the fitted maximal effect).
Estrogen receptor (Homo sapiens), sequence (P03372 whole entry, looked up): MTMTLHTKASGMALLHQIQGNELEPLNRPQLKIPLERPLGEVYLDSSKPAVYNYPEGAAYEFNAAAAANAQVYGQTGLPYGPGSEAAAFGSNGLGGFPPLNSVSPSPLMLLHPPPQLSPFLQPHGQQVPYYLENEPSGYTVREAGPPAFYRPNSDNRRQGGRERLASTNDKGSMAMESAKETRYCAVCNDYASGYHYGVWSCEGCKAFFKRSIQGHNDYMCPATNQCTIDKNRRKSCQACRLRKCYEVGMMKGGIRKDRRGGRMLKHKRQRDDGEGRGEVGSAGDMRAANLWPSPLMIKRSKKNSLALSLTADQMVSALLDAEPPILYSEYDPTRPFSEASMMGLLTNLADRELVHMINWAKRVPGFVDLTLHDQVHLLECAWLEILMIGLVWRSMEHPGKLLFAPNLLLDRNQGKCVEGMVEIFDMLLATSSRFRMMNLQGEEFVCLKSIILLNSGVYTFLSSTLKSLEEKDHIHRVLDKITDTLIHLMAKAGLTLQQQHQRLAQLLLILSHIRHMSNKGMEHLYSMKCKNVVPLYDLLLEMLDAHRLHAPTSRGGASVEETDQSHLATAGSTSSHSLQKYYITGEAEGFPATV
Experiment [14] has the same target. Kind of experiment: qHTS assay to identify small molecule agonists of the estrogen receptor alpha (ER-alpha) signaling pathway using the BG1 cell line (AID 743079). Further: nearly all actives have a fitted effect of over 20% in size.
For experiment [15], the target named is Peroxisome proliferator-activated receptor gamma (Homo sapiens) (UniProt P37231). Put plainly: qHTS assay to identify small molecule agonists of the peroxisome proliferator-activated receptor gamma (PPARg) signaling pathway (AID 743094; active means well fitted activation curve with a large enough effect in the signal ratio in the repeat runs, not every such curve was filed as active; inconclusive means weak or mixed curves, or effect the other way; inactive means no such curve, though single readings can be large or run the other way; the % refers to the signal ratio). Summed up:
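Cell-based bla reporter, HEK293H background, PPARg-driven UAS. Pre-incubation 5 h, 37C, 5% CO2. Compound 17 h, 37C. Substrate 1 h RT; fluorescence.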

Experiment [16] has as its target Nuclear receptor subfamily 1 group I member 2 (Homo sapiens) (UniProt O75469). Kind of experiment: CYP3A4 induction through human pregnane X receptor (PXR) by small molecules, qHTS assay (AID 1346984). Further: nearly all actives have a fitted effect of over 40% in size. Summed up: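 Human PXR activation is tracked via CYP3A4 promoter-luciferase in DPX-2 (HepG2) cells. Compounds treat cells for 24hr at 37C, and luminescence is read after One-Glo.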

Experiment [17] shares this target. Kind of experiment: Human pregnane X receptor (PXR) activation by small molecules, qHTS assay (AID 1346985). Further: nearly all actives have a fitted effect of over 40% in size. Summed up: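 DPX-2 cells (HepG2 co-transfected with a PXR response element and a CYP3A4-promoter luciferase construct) were seeded at 2,000 per well, rested 5 hr at 37C, then exposed to DMSO-dissolved compounds for 24 hr. Activation was read as luciferase luminescence.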

The nature of experiment [18]: qHTS assay for small molecules that induce genotoxicity in human embryonic kidney cells expressing luciferase-tagged ATAD5 (AID 651632). Further: nearly all actives have a fitted effect of over 15% in size. Further: potency means the concentration at half of the fitted maximal effect. Summed up: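 Test compounds were delivered by pin tool onto HEK293T reporter cells (2,000/well) expressing ATAD5 fused to luciferase. After 16 hr at 37C, 5% CO2, Amplite was added for 30 min at room temperature and luminescence was measured.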

Experiment [19] is described as follows: qHTS assay for small molecule agonists of the p53 signaling pathway - cell viability (AID 651633; calls by dose curve; further: nearly all actives have a fitted effect of over 30% in size; further: potency means the concentration at half of the fitted maximal effect). Summed up:
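p53RE-bla cells, seeded at 4,000 per well and rested 5 h at 37 C/5% CO2, received compounds in DMSO for 16 h at 37 C. CellTiter-Glo was then added, and luminescence was read after 30 min at room temperature to gauge cytotoxicity.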

The nature of experiment [20]: qHTS assay to test for compound auto fluorescence at 460 nm (blue) in HepG2 cells (AID 720687). Summed up:
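Cells (2,000/well in MEM with 10% FBS) attached overnight at 37 C, then were exposed to compound or DMSO for 1 hr at 37 C, 5% CO2. Fluorescence read at Ex/Em 405/460 nm, expressed as triamterene-equivalent signal.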

Peroxisome proliferator-activated receptor gamma (Homo sapiens), sequence (P37231 whole entry, looked up): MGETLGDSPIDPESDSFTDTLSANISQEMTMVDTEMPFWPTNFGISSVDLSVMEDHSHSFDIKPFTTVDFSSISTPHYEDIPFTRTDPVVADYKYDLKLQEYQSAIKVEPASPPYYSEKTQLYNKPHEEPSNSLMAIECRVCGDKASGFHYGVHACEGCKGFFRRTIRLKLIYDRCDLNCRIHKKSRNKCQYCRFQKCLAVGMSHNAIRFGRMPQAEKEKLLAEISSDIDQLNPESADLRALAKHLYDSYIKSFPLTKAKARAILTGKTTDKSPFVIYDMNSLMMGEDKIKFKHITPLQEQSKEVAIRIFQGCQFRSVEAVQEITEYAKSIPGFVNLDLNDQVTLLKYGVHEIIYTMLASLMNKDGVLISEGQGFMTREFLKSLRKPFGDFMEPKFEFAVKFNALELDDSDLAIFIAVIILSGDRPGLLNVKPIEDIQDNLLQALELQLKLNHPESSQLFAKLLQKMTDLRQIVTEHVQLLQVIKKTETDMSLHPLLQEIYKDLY
Glucocorticoid receptor (Homo sapiens), sequence (P04150 whole entry, looked up): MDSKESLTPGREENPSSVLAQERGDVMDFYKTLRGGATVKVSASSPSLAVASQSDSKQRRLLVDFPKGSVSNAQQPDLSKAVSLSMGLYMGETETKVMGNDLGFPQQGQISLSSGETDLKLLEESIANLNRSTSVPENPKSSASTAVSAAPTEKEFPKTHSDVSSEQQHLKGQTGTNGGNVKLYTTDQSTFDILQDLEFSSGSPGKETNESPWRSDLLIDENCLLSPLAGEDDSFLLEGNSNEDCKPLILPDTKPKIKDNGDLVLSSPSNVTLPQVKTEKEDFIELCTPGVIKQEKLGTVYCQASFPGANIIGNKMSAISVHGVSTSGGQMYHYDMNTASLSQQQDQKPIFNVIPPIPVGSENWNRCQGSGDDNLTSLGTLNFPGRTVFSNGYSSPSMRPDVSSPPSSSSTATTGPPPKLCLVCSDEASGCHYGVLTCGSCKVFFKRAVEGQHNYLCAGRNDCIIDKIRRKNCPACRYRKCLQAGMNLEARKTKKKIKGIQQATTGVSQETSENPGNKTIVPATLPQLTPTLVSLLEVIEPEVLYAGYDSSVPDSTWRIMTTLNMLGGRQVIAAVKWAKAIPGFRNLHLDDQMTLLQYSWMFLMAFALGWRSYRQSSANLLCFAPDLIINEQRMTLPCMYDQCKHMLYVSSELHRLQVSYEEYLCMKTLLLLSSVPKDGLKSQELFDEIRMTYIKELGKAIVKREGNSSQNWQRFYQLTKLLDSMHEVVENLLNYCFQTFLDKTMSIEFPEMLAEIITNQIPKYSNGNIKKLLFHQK

Consider `N#CC1(N2CCCCC2)CCCCC1`, for which the compound was classed as inactive in experiment [1] and in experiment [3]. Besides, the Potency result in experiment [2], in experiment [4], in experiment [5], in [6], in [7] and in experiment [8] was “inactive” in each case. Also, the Potency entry in [9], in experiment [10], in experiment [11], in experiment [12], in [13] and in experiment [14] was “inactive” throughout. The Potency result in [15], in experiment [16] and in experiment [17] was “inactive” each time.

Consider `C[N+]1([O-])[C@@H]2CC(OC(=O)[C@H](CO)c3ccccc3)C[C@H]1[C@@H]1O[C@@H]12` (stereo partly drawn), for which the Potency result in experiment [18], in experiment [19], in experiment [20], in experiment [4], in experiment [5] and in [6] was “inactive” throughout. In addition, the Potency entry in experiment [8], in [9], in experiment [10], in experiment [11], in experiment [12] and in [13] was “inactive” in each case. Moreover, the Potency entry in [14], in [15], in experiment [16] and in [17] was “inactive” throughout. The call in experiment [1] and in [3] was inactive.

As for `OC(c1ccccc1)(c1ccccc1)C1CN2CCC1CC2` (stereo not drawn), the Potency entry in [18], in experiment [19], in experiment [2], in [4], in experiment [5] and in experiment [13] was “inactive” each time. Moreover, the Potency result in [14], in experiment [15], in experiment [16] and in experiment [17] was “inactive” each time. In addition, the outcome in experiment [1] and in [3] was inactive. Besides, the values for the Potency in [7] and in experiment [12] were 26600 nM (active) and 29800 nM (active), respectively.

On to `CCCCC[C@@H](O)C1C(=O)OC(C)[C@H](O)/C=C/C=C/C=C/C=C/C=C(\C)C(O)C(O)C(O)C[C@H](O)C[C@H](O)C[C@H](O)C[C@H](O)C[C@@H]1O` (stereo partly drawn), for which the Potency entry in experiment [18], in experiment [19], in experiment [2], in experiment [20], in [4] and in [5] was “inactive” throughout. Moreover, the Potency result in [6], in experiment [7], in experiment [8], in experiment [9], in [10] and in experiment [11] was “inactive” in each case. In addition, the Potency entry in [12], in experiment [13], in experiment [14], in [15], in experiment [16] and in [17] was “inactive” throughout. Further, the call in experiment [3] was inactive.

Turning to `O=C(CS(=O)C(c1ccccc1)c1ccccc1)NO` (stereo not drawn), the Potency result in experiment [18], in experiment [19], in experiment [2], in experiment [4], in experiment [7] and in experiment [8] was “inactive” each time. Also, the Potency result in experiment [9], in [11], in [12], in experiment [13], in experiment [14] and in [15] was “inactive” in each case. For the same compound, the Potency result in experiment [16] and in experiment [17] was “inactive” throughout. The call in experiment [1] and in experiment [3] was inactive.

For `C[C@H]1CC[C@]2(NC1)O[C@H]1C[C@H]3[C@@H]4CC[C@H]5C[C@@H](O[C@@H]6O[C@H](CO)[C@H](O[C@@H]7O[C@H](CO)[C@@H](O)[C@H](O[C@@H]8OC[C@@H](O)[C@H](O)[C@H]8O)[C@H]7O[C@@H]7O[C@H](CO)[C@@H](O)[C@H](O)[C@H]7O)[C@H](O)[C@H]6O)CC[C@]5(C)[C@H]4CC[C@]3(C)[C@H]1[C@@H]2C`, the Potency in experiment [18] was 1330 nM (active); in experiment [19], 2110 nM (active); in [6], 2390 nM (active); in [8], 2370 nM (active); in experiment [9] it was 2370 nM (active); in experiment [10], 4770 nM (active). Further, the Potency in experiment [11] was 2370 nM (active); in [12], 2370 nM (active); in [13] it was 9520 nM [inconclusive] (active). Moreover, the Potency result in [2], in experiment [20], in experiment [16] and in experiment [17] was “inactive” each time. Further, the outcome in experiment [3] was inactive.
